This is an account of results in ChEMBL document CHEMBL3988442, “University of Dundee, Small-Polar-MMV Screening Library” (2021).

Hit rate of the full screen: of about 48,000 compounds, about 13,000 (27%) showed an effect of 50% or more. Some of the results follow.

In this assay the test system is Wolbachia pipientis. In words: Anti-Wolbachia Cell-Based Screen. The class given is functional. To be noted: 5 µM. More on the design: scale not given: in the data most compounds retested in dose-response had high values.
`Cc1ccc2c(c1)c(CNC(C)Cn1ccnc1)nn2C` (configuration not stated): the “Percent Effect” value was 4.186%.

`COCCCC1(CO)CCCN(CCc2ccccc2)C1` (configuration not stated): the “Percent Effect” value is -12.43%. On to `COCCCN1CC2(CCCN(c3ncnc4[nH]cnc34)C2)CCC1=O` (configuration not stated), for which the “Percent Effect” value is on record as -3.857%. The value for `O=C(c1ccccc1)N1CC[C@H]2C[C@@H](c3nnc(C4CC4)o3)O[C@@H]2C1` was 70.82%. The value for `COc1cc(C)ccc1S(=O)(=O)N1CC[C@](C)(O)[C@H](C)C1` was -18.99%. The value for `CCOc1nnc(CNC2CCCN(c3ccc(C)nn3)C2)s1` (configuration not stated) was 6.809%; that for `CN(Cc1noc(-c2ccccc2)n1)C(=O)CSc1nnc(N)s1` was 121.6%. As for `CN1CCCCc2c1nc1c(c2N)CCCC1`, the “Percent Effect” value is given as 88.26%. Consider `CC(C)N1CCOCC2(CCCN(C(=O)c3cn(C)cn3)C2)C1.O=C(O)C(F)(F)F` (configuration not stated), for which the “Percent Effect” value was -9.46%. The value for `COCCN1CCO[C@H]2CN(Cc3cc[nH]n3)C[C@H]21.O=C(O)C(F)(F)F.O=C(O)C(F)(F)F` was 90.56%; that for `COCC(O)CN1CCC(=O)N(CC(=O)C(C)(C)C)Cc2ccccc21` (configuration not stated) was 110.3%; that for `Cn1cnc(S(=O)(=O)NCC2(O)CCOc3ccccc32)c1` (configuration not stated) was -16.89%. The value for `COc1ccccc1CN1CC(O)CN(S(=O)(=O)C(C)C)CC1=O` (configuration not stated) was 100.2%; that for `Cc1ccc(C)c(NC(=O)N2CCC3(CC2)NC(=O)CC3C(=O)O)c1` (configuration not stated) was -4.672%; that for `Cc1nnc(NCC(c2ccco2)N2CCCC2)c(C#N)c1C` (configuration not stated) was -0.3665%. The value for `COCCC1CN(Cc2cn(CCC(N)=O)c3ccccc23)CCO1` (configuration not stated) was -2.901%; that for `O=S(=O)(NCCNc1ccc(-n2cccc2)nn1)c1cccs1` was 19%. Turning to `Cc1cc2ccncc2n1CC1(O)CCN(C(=O)c2ccncc2)CC1`, the “Percent Effect” value stood at 105.6%. The value for `O=S1(=O)CCC(N(CCc2ccc3c(c2)CCO3)C2CC2)C1` (configuration not stated) was -1.378%; that for `O=c1[nH]nc2nc(N3CCSCC3)ccn12` was -3.985%; that for `Cc1cccc(N2CCC(N3CCC4(CN(C)C(=O)O4)C3)CC2)c1C` (configuration not stated) was 10.35%. The value for `CN1CCCC2(CCN(C(=O)Cc3cc4c(cc3Cl)OCCO4)C2)C1=O` (configuration not stated) was -11.77%. `Cc1noc(C)c1CN1CCN(C(=O)CCn2cncn2)CC1`: the “Percent Effect” value is -2.995%. The value for `CCCNc1ccc(C(=O)NCCc2ccc(Cl)cc2)cn1` was 106.9%; that for `Cn1cnnc1C1CCCN(C(=O)c2n[nH]c3ccccc23)C1` (configuration not stated) was 7.957%. On to `COCCc1noc(CN(C)c2nc(C)nc(C)c2C)n1`, for which the “Percent Effect” value was determined as 89.33%. The value for `Cn1nc(Cn2ccnc2)c2c1CN(c1nccs1)C2.O=C(O)C(F)(F)F.O=C(O)C(F)(F)F` was 4.707%. The value for `O=S(=O)(c1ccc(F)cc1)N1CCCn2cnc(CN3CCCC3)c2C1` was -4.272%; that for `Cl.N[C@@H](Cc1ccccc1)c1nnc(S(=O)(=O)Cc2ccc(Cl)cc2)o1` was 72.38%; that for `COCC(=O)N1CCN(c2ccc(C(=O)OC)cc2)CC1C` (configuration not stated) was -2.487%.

In the case of `O=C(c1csc(Br)c1)N1CCCC(n2ccnc2)C1` (configuration not stated), the “Percent Effect” value is given as -1.444%.

With `CN(C)C(=O)c1cn[nH]c1C1(C)CCN(c2ncccn2)CC1`, the “Percent Effect” value was determined as 98.94%. The value for `O=C1CCC2(CCNCC2)CN1CCCNc1cccnc1` was -8.003%. The value for `O=C(Cc1cccc(F)c1)NCCNCC1CNc2ccnn2C1` (configuration not stated) was 0.2613%; that for `CN1C[C@H](O)[C@]2(CCN(C(=O)NCc3ccccc3)C2)S1(=O)=O` was 101.7%; that for `CC1CCN(C)c2ccccc2N1C(=O)c1ccn(C)c(=O)c1` (configuration not stated) was -9.489%. The value for `CN(C)c1ccc(CC2COCCN(Cc3nccn3C)C2)nn1` (configuration not stated) was 107.3%; that for `CC(C)n1nc2c(cc1=O)CN(Cc1nc(-c3ccoc3)no1)CC2` was 17.12%; that for `CCS(=O)(=O)N1CCC(c2nnc(C3CC3)o2)CC1` was -10.63%.

As to `Cc1cc(C)n(CCN2CCN(C(=O)c3ccc(Br)o3)CC2)n1`, the “Percent Effect” value is 17.42%. `CCC(C)C(=O)Nc1ccc(CCN2CCOCC2)cc1` (configuration not stated): the “Percent Effect” value is on record as 92.28%. Turning to `COCC(=O)N1CCN(C(=O)Cc2cccs2)[C@H]2CS(=O)(=O)C[C@H]21`, the “Percent Effect” value was 102.4%.

On to `CCN1CCCC(CN(C)c2nccc(-c3ccc(C)nc3C)n2)C1` (configuration not stated), for which the “Percent Effect” value is given as 89.59%. Regarding `Cc1nccc(NCc2cncc3c2CCN(CC2CCOC2)C3)n1.Cl.Cl` (configuration not stated), the “Percent Effect” value amounted to 113.7%.

In the case of `CCN(CC)c1ncc(Cl)c(C(=O)NC2CC2)n1`, the “Percent Effect” value is -2.852%. The value for `CCSc1ncc(CN2CCN(c3nc(C)ncc3C)CC2)cn1` was 0.05242%; that for `Cc1ncc(S(C)(=O)=O)c(N2Cc3ccccc3C2)n1` was 20.01%; that for `COc1cccc(S(=O)(=O)Cc2noc(CC(C)C)n2)c1` was -0.9778%.

For the compound `CC(C)(O)CCc1ccc(C(=O)NCCC2CCCOC2)cc1` (configuration not stated), the “Percent Effect” value was -14.7%. `CCc1nc(CN2CCC(C(=O)N(C)C)CC2)cs1`: the “Percent Effect” value was determined as -2.315%. `CN1CCN(c2ncccn2)CC1C(N)=O` (configuration not stated): the “Percent Effect” value came out at 76.51%. For `Cn1cccc1C(=O)N1CC[C@H]2[C@H]1CCN2CC1CC1.O=C(O)C(F)(F)F`, the “Percent Effect” value amounted to 2.648%. With `CC(C)(C)C(O)CN1CCN(CC(=O)NC2CCOCC2)CC1` (configuration not stated), the “Percent Effect” value amounted to 4.367%. The value for `CC(CNc1nccc(C(C)C)n1)Oc1cccnc1` (configuration not stated) was 15.19%; that for `COCCN(Cc1ccc(C)cc1)Cc1nccn1C` was 5.615%. For `CCOC(=O)C1CCCN(c2ccc(-c3nc(C)no3)cn2)C1` (configuration not stated), the “Percent Effect” value is -3.256%. The value for `CC(C)n1ccnc1C1CCN(Cc2ccc(Cl)c(F)c2)CC1` was -2.763%. For the compound `CC[C@@]1(O)CCN(c2ncc(Cl)cc2F)C[C@H]1O`, the “Percent Effect” value is reported as -11.81%. The value for `Cn1cccc1-c1cc(C(=O)N2CCCC2c2ccc(C(N)=O)s2)[nH]n1` (configuration not stated) was -10.74%. The value for `CC(SCCS(C)(=O)=O)c1nc(Cc2ccccc2)no1` (configuration not stated) was -6.547%; that for `CC(C)N1CCN(C(=O)Nc2cnn(CC(N)=O)c2)CC1` was 2.959%. The value for `Cc1cc(C)c(CCNC(=O)NCCCC(N)=O)c(C)c1` was -1.921%.

Turning to `CC(C)c1nc(CN(C)C(=O)CCNC(=O)c2ccccc2F)no1`, the “Percent Effect” value was found to be -5.471%. The value for `CCCN(CCC)C(=O)c1cc(CN2CCC(O)CC2)on1` was -23.18%. `CCc1nc(NC2CCN(CC(=O)NC3CC3)CC2)c2cnn(C)c2n1`: the “Percent Effect” value is 85.47%. The value for `Cc1cc(CNC(=O)CN2CCN(C(=O)OC(C)(C)C)CC2)ccc1F` was -110.5%. The value for `Cc1ccc(-c2cc(CNC(=O)N3CCC(CO)CC3)on2)cc1` was 6.064%; that for `CCc1noc(CSc2n[nH]c(-c3ccccn3)n2)n1` was -7.886%; that for `O=C(Cc1ccncc1)N1CCC2(CC1)CC(c1ccccc1)CO2.O=C(O)C(F)(F)F` (configuration not stated) was 104.1%. The value for `CC(C)c1nc(CNC2CCCN(c3cccnn3)C2)no1` (configuration not stated) was 9.914%. Consider `COCC(=O)N1CCc2nc(C(=O)Nc3cccnc3)sc2CC1`, for which the “Percent Effect” value is 1.921%. The value for `COc1c(C2CCCN2C(=O)c2ccc(O)nc2)c(C)nn1C` (configuration not stated) was 97.38%; that for `Cc1cnn(CC2CCCN2C(=O)c2ccc(F)c(F)c2)c1` (configuration not stated) was 123.6%. Regarding `CN(C)C(=O)C1CCCN1c1ccnc2ccsc12` (configuration not stated), the “Percent Effect” value is listed as -11.69%. The value for `CSCCC(CO)NC(=O)c1ccc2[nH]/c(=N\S(C)(=O)=O)sc2c1` (configuration not stated) was 102%. The value for `COCCC1(CO)CCCN(Cc2ccc(F)c(C)c2)C1` (configuration not stated) was -0.7036%; that for `Fc1cccc(C2CCCCN2Cc2nc(-c3cnccn3)no2)c1` (configuration not stated) was -8.906%.

For the compound `CCn1ncnc1CN1CCOC(Cc2cccc3ccccc23)C1` (configuration not stated), the “Percent Effect” value is -5.971%. In the case of `COc1cccc(CN2CCCCC2Cn2nc(C)nc2C)c1` (configuration not stated), the “Percent Effect” value is recorded as 129.9%. The value for `Cc1ccoc1C(=O)N1CCOC2(CCCC2)C1` was -7.54%; that for `CC1COCCN1C(=O)NCCCn1ccnc1` (configuration not stated) was -6.702%. The value for `Cc1nc(CN2CCc3ncnc(-c4ccsc4)c3CC2)cs1.O=C(O)C(F)(F)F` was -15.15%; that for `Cc1nnsc1CN1CCCC1c1nc(-c2ccccc2)no1` (configuration not stated) was 16.39%; that for `CN1[C@H](Cn2cncn2)C[C@@H]2CN(Cc3cccc(C#N)c3)CC[C@@H]21.O=C(O)C(F)(F)F.O=C(O)C(F)(F)F` was 3.665%. The value for `Cc1nnc(-c2cccc(C#N)c2)n1C1CCCN(C(C)C)C1=O` (configuration not stated) was 109.2%. `Cc1noc(CN2CCOC(CN(C)C)C2)n1` (configuration not stated): the “Percent Effect” value turned out to be 4.204%.

Regarding `O=C1OCCN1CCNc1ncc2c(n1)CCN2c1ccccc1`, the “Percent Effect” value is 15.29%.

With `Cc1cnc2n(c1=O)C(CC(=O)NCc1ccco1)CS2` (configuration not stated), the “Percent Effect” value is 71.35%. Take `O=C(O)C(F)(F)F.O=C(c1ccco1)N1CCO[C@@H]2CN(Cc3nccs3)CC[C@@H]2C1`: the “Percent Effect” value was 104%. Turning to `CCN(c1ccc(C(=O)N(Cc2cnn(C)c2)C(C)C)cn1)C(C)C`, the “Percent Effect” value is listed as -13.88%. The value for `CSCC(C)CNC(=O)N1CCSC(C)(C)C1` (configuration not stated) was -11.84%; that for `CCc1nc(CN2CCCN(C(=O)c3c(C)noc3C)CC2)cs1` was -12.93%; that for `O=C(c1cccnc1)N1CCN(c2ccc(-n3cccc3)nn2)CC1` was -8.085%. `COc1cccc(-c2cc(NCCN(C)C)nc3[nH]ccc23)n1`: the “Percent Effect” value is listed as -69.14%. For the compound `COCCO[C@H]1CCN(c2cc(OC)ncn2)[C@H]1Cc1cnn(C)c1`, the “Percent Effect” value stood at -1.257%.

In the case of `CCS(=O)(=O)NCC(=O)N(C1CC1)C1Cc2ccccc2C1`, the “Percent Effect” value was determined as 0.1274%. The value for `CCn1cc(S(=O)(=O)NCC(OC)c2cccc(Cl)c2)cn1` (configuration not stated) was -3.186%.
